A selection: hits, their analogues and other compounds. The true share with any hit is near 3.6%.
Pf apPOL inh – Pf-apPOL inhibitors, biochemical, fluorescence; Plasmodium falciparum apicoplast DNA polymerase (apPOL); Recombinant Pf-apPOL, molecular beacon fluorescence, 1.5 h; inhibition, % at 10 µM; 210,000 compounds, 0.25% hits; AID 1794808, 2022
mHTT-CaM PPI inh – mutant huntingtin-calmodulin interaction inhibitors – biochemical, AlphaScreen, primary screen; P42858; AlphaScreen His-mHTT/GST-CaM binding, luminescence; inhibition, % at 15 µM; 190,000 compounds, 3.6% hits;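 note: 0% = both proteins with DMSO and 100% = one protein alone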
* marks the source's active call; other numbers are inactive results; . = not tested or not shown; ! = not confirmed by another sample. Cut-off read from the data, not from the text of the source: active = inhibition above about 50%; inactive = the rest.

SMILES	Pf apPOL inh	mHTT-CaM PPI inh
Cc1cc(C(=O)Nc2cccc(-c3nc4ncccc4o3)c2C)ccc1[N+](=O)[O-]	-0.1	9.0
Cc1nc2ncccn2c1-c1csc(N)n1	.	-1.4
CCC(C)c1ccc(NC(=O)CN2C(=O)c3ccccc3C2=O)cc1 (stereo unspecified)	1.9	2.0
O=C(NCc1ccc(N2CCCCC2)nc1)c1c(F)cccc1F	3.6	8.3
COc1ccc(C(=O)Nc2ccc(Cl)cc2Cl)cc1Br	0.7	-8.0
C=CCNC(=O)c1nc(N2CCCCC2)c2c(C)c(C)n(-c3ccccc3)c2n1	-5.1	89.4*
Oc1c(C=NCCc2ccccc2)[nH]c2ccc(Br)c(Cl)c12	-1.4	86.0*
COc1ccc(-c2nc(C(=O)NC(C)C)cs2)cc1OC	-2.8	0.5
O=C1OCCN1C(=O)[C@H]1[C@H](c2ccc(Cl)cc2)C(c2ccc(F)cc2)=NN1c1ccc(Br)cc1	-7.1	79.1*
CN1c2cc(F)ccc2C(=O)NC12CCN(C(=O)Cc1ccccc1Cl)CC2	-6.7	3.0
COc1cc(Br)c(S(=O)(=O)N2CCN(c3ccc(C)c(C)c3)CC2)cc1OC	0.9	53.4*
O=C(Nc1nnc2ccccn12)c1ccc(C(F)(F)F)cc1	-22.9	38.5
O=C(O)c1cc([N+](=O)[O-])c(N2CCN(c3cccc(C(F)(F)F)c3)CC2)c([N+](=O)[O-])c1	84.0*	47.0
Cc1ccccc1NC(=O)c1cccc2c1C(=O)c1ccccc1-2	-2.7	18.0
CC=CCn1c(=O)c2c(nc3n(C4CCCC4)c(C)c(C)n23)n(C)c1=O	4.1	-4.2
O=C1C2=C(Nc3[nH]n(-c4ccccc4)c(=O)c3C2c2ccc([N+](=O)[O-])cc2)c2ccccc21 (stereo unspecified)	1.4	50.0*
CC(C)CC(C(=O)N1CCOCC1)N1C(=O)C2C3c4ccccc4C(c4ccccc43)C2C1=O (stereo unspecified)	-9.8	54.8*
COc1ccc(C(=O)N2CCC3(CC2)NC(=O)N(Cc2ccc(Cl)cc2)C3=O)c(C)c1	-5.4	43.0
COc1cc(C2CC(=O)Nc3n[nH]c(-c4ccccc4)c32)ccc1O (stereo unspecified)	0.9	53.6*
O=C(COc1nsnc1N1CCOCC1)Nc1ccc(Br)cc1	-5.7	5.0
Cc1cccc(CC(=O)NCCC2CCN(C(=O)c3ccc(F)cc3)CC2)c1	-0.6	4.2
O=C(c1ccc(C(F)(F)F)cc1)N1CCC(n2c(-c3ccoc3)nc3cccnc32)C1 (stereo unspecified)	2.9	86.1*
COc1ccc(C(=O)N2CCCC(c3nnc(-c4ccccc4)o3)C2)cc1 (stereo unspecified)	-1.0	-2.5
COC(=O)CSC(=C(C=NO)c1ccccc1)C(F)(F)F	1.2	.
COc1cc(/C=C2/C(=O)ON=C2C)ccc1OCc1ccc(C)cc1	-9.3	70.0*
SMILES	Pf apPOL inh	mHTT-CaM PPI inh
CC(c1ccccc1)C1OCC(CN2CCCCC2)O1 (stereo unspecified)	2.9	2.0
CN(Cc1ccccc1)S(=O)(=O)c1ccc(F)c(C(=O)Nc2ccc(Cl)c(Cl)c2)c1	-5.2	3.0
CC(=O)c1ccc(NC(=O)CN2CCN(Cc3nc(C(C)(C)C)cs3)CC2)cc1	-1.7	7.7
COCC(=O)N1CCc2c(c(C(=O)NCc3ccc(F)cc3)nn2C)C1	-8.8	-2.1
COc1ccc(C2C3CN(C)CC=C3C(C#N)=C(N)C2(C#N)C#N)cc1 (stereo unspecified)	-6.3	6.0
CCn1c(=O)c(N2CCCC(C(=O)NC3CCCCCCC3)C2)nc2ccccc21 (stereo unspecified)	-7.7	63.5*
CN(C)c1ccc(CN2CCc3nc(Nc4ccc5c(c4)OCCO5)ncc3C2)cc1	-0.8	38.7
Cn1c(=O)c2c(ncn2CC(=O)Nc2ccc([N+](=O)[O-])cc2)n(C)c1=O	-7.5	4.4
COc1ccc(C2=NN(C(C)=O)C(c3ccc(Cl)cc3)C2)cc1 (stereo unspecified)	-3.7	.
O=C(Cc1csc(NC(=O)c2ccc3c(c2)OCO3)n1)Nc1ccc(-n2cnnn2)cc1	1.3	-6.4
O=C(c1ccccc1F)N1CCC2(CC1)NC(=O)N(Cc1ccccc1)C2=O	-1.7	-1.4
COc1cccc(N(C(C)=O)C2=C(N3CCCC3)C(=O)c3ccccc3C2=O)c1	-12.4	98.6*
COc1cc(C2CC(=O)Oc3c(C(CCN4CCCC(C)C4)c4ccc(N(C)C)cc4)c(OC)cc(OC)c32)cc(OC)c1OC (stereo unspecified)	-4.2	86.2*
NC(=O)c1cc2cc(Cl)cc(Cl)c2oc1=Nc1ccc(F)cc1	45.0	-3.0
Cc1ccnc(NC(=O)c2c(O)c3cc(F)cc4c3n(c2=O)C(C)CC4)c1 (stereo unspecified)	-76.4	-4.0
CC(C)(C)c1ccc(S(=O)(=O)N=C2C=CC(=O)c3ccccc32)cc1	7.5	94.0*
Cc1cc(NC(=O)CN2CCc3ccccc3C2C(=O)N2CCCCC2)ccc1F (stereo unspecified)	-1.1	2.1
Cc1ccc(N2C(=O)C3C4C=CC(C5CC45)C3C2=O)cc1Cl (stereo unspecified)	1.9	0.0
O=C(c1ccc(Cn2cncn2)cc1)N1CCc2ccccc2C1	-10.1	3.3
OCCn1c(-c2ccc(F)cc2)csc1=Nc1cccc(Cl)c1	-2.2	98.0*
CCn1ccc2sc(C)c(C(=O)N3CCC(N4CCCCC4)CC3)c2c1=O	-13.9	21.7
O=[N+]([O-])c1ccc(NCCCNS(=O)(=O)Cc2ccccc2)c(Cl)c1	6.0	23.0
COc1ccc(S(=O)(=O)Nc2ccc(Nc3ccccc3)cc2)cc1	1.3	89.2*
CC(C)(C)c1ccc(C(=O)Nc2ccc(Br)cn2)cc1	22.4	-5.0
CC(C)Oc1cccc(C(=O)Nc2ccc(F)cc2F)c1	-3.3	-13.1
SMILES	Pf apPOL inh	mHTT-CaM PPI inh
CCOc1ccc(Nc2c3ccccc3nc3ccccc23)cc1	-6.2	63.4*
O=C(CCCOc1ccccc1)N1CCN(c2cccc(Cl)c2)CC1	-5.8	70.1*
O=C(NCC(=O)N1N=C(c2ccccc2Cl)CC1c1ccccc1F)C1CCC1 (stereo unspecified)	-0.8	5.6
O=C(Cn1c(=O)oc2ccccc21)N1CCCC(COCc2ccccc2)C1 (stereo unspecified)	-2.0	5.9
CCOC(=O)Nc1c(C(=O)Nc2ccc3c(c2)OCCO3)oc2ccccc12	-5.5	12.2
Cc1oc(C2CCN(C(=O)c3cc4ccccc4[nH]3)CC2)nc1C(=O)N(C)C	-3.0	16.9
COc1cc(/C=C(\C#N)c2nn(CCO)c(N)c2C#N)cc2c1OCO2	-4.5	0.7
O=C(NC(Nc1cccc([N+](=O)[O-])c1)C(Cl)(Cl)Cl)c1cccc([N+](=O)[O-])c1 (stereo unspecified)	-2.4	54.0*
COc1cccc(-c2nc(C3CCN(C(=O)c4cccc(N(C)C)c4)CC3)no2)c1	3.0	52.7*
CC(C)=CC/C=C1\CCC2C(=O)NC(=O)C2C1 (stereo unspecified)	.	1.9
O=S(=O)(Nc1nccs1)c1ccc(N=Cc2cc(Cl)cc(Cl)c2O)cc1	-2.3	11.0
CCOc1ccc(N=c2scc(-c3ccc(F)cc3)n2CCCO)cc1	-6.9	31.0
O=C(C[C@H]1C(=O)N(Cc2cccnc2)C[C@@H]1Cc1ccccc1)Nc1ccc(Br)cc1	-6.2	27.4
O=[N+]([O-])c1ccc(O)c(C=Nc2nc3c(O)cccc3s2)c1	-4.8	13.0
O=C(Nc1ccc(N2CCOCC2)c(Cl)c1)c1ncn[nH]1	2.1	81.9*
NC(=S)NNC1OC(CO)C(O)C(O)C1O (stereo unspecified)	-0.1	.
CCOc1ccc(CN2CCc3nc(Nc4ccc5c(c4)OCCO5)ncc3C2)cc1OC	2.6	52.6*

Assay outcomes as filed in PubChem BioAssay.
